Experimental data: the supplement of paper PMC6992640
± gives the standard deviation of the averaged measurements.

Test system: HCI13 (cells of an ER-positive luminal breast cancer xenograft)
Experiment: cell viability (% of vehicle); higher = less cytotoxic
Conditions: 10 µM; 72 h
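Further: PDX cells carrying CMV promoter-driven luciferase, viability read as total photon flux per second by IVIS imaging following D-luciferin, vehicle control 0.1% DMSO.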

Going from `Cc1ccc(-n2[nH]c(C)c(NN=C3C=CC=C(c4cccc(C(=O)O)c4)C3=O)c2=O)cc1C.NCCO.NCCO` [Eltrombopag Olamine] to `CO[C@H]1/C=C/O[C@@]2(C)Oc3c(C)c(O)c4c(O)c(c5c(nc6cc(C)ccn65)c4c3C2=O)NC(=O)/C(C)=C\C=C\[C@H](C)[C@H](O)[C@@H](C)[C@H](O)[C@@H](C)[C@H](OC(C)=O)[C@@H]1C` [Rifaximin (Xifaxan)], the cell viability rises from 43.8 ± 1.1 to 98.8 ± 33.

First: CCN1CCN(c2cc3c(cc2F)c(=O)c(C(=O)O)cn3C2CC2)CC1 [Enrofloxacin]
Second: CS(=O)(=O)N1CCN(Cc2cc3nc(-c4cccc5[nH]ncc45)nc(N4CCOCC4)c3s2)CC1
The cell viability of the first is higher: 121 ± 8.5 for the first, 90.7 ± 3.3 for the second.

First: C[N+]1(C)C2CCC1CC(OC(=O)C(O)c1ccccc1)C2.[Br-] (stereo unspecified) [Homatropine Methylbromide]
Second: COc1ccc(C2CNC(=O)C2)cc1OC1CCCC1 (stereo not drawn) [S- (+)-Rolipram]
The cell viability of the first is lower: 105 ± 5 for the first, 144 ± 31 for the second.

`O=C(O)C1=COC(OC2OC(CO)C(O)C(O)C2O)C2C(CO)=CCC12` (stereo unspecified) [Geniposidic acid] and `CCC(CC)C(NC(C)=O)C1C(N=C(N)N)CC(C(=O)O)C1O` (stereo unspecified) [Peramivir] are within error of each other in cell viability: 107 ± 12 for the first, 102 ± 20 for the second.

`CC(C)NCC(O)c1ccc(NS(C)(=O)=O)cc1.Cl` (stereo unspecified) [Sotalol hydrochloride] and `Cc1cc(NS(=O)(=O)c2ccc(N)cc2)no1` [Sulfamethoxazole] are within error of each other in cell viability: 126 ± 18 for the first, 120 ± 1.2 for the second.

`CC(C)(O)c1ccccc1CCC(SCC1(CC(=O)[O-])CC1)c1cccc(C=Cc2ccc3ccc(Cl)cc3n2)c1.[Na+]` (stereo unspecified) [Montelukast Sodium] gave a cell viability of 45.5 ± 6.3.
